# Measurements as given in the supplement of paper PMC6555819.
# What was measured:
# Experiment in all cases: PBM binding z-score (relative to random genomic background probes); higher = stronger binding; sequences stand for … in GC…GCGATTGACAGCGTAGAATGAAGG
# [1] = system: FXR:RXRa (NR concentration 270 nM, RXRa partner concentration 90 nM)
# Outline: (§1)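 Probes were double-stranded and carried 34-nt variable regions with direct-repeat seeds, single-nucleotide variants, half-site ablations and random human genomic background sequences, printed on custom Agilent 4×180K protein-binding microarrays. Arrays were incubated 1 h with ligand-free nuclear receptor dimers in PBS pH 7.4, 2% milk, 0.02% Triton X-100, 1 mM DTT, 0.2 mg/mL BSA and 0.4 mg/ml salmon testes DNA. Antibodies against each partner (one per run) detected binding, and scanned fluorescence was regression-normalized. Binding z-scores use the random background probes as reference.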
# [2] = system: LXRa:RXRa (NR concentration 270 nM, RXRa partner concentration 90 nM)
# Outline: as §1
# [3] = system: LXRa homodimer (NR concentration 270 nM)
# Outline: as §1
# [4] = system: LXRb:RXRa (NR concentration 270 nM, RXRa partner concentration 90 nM)
# Outline: as §1
# [5] = system: LXRb homodimer (NR concentration 270 nM)
# Outline: as §1
# [6] = system: PPARa:RXRa (NR concentration 270 nM, RXRa partner concentration 90 nM)
# Outline: as §1
# [7] = system: PPARg:RXRa (NR concentration 180 nM, RXRa partner concentration 90 nM)
# Outline: as §1
# [8] = system: PPARg:RXRa 270nM:90nM, anti-RXR (NR concentration 270 nM, RXRa partner concentration 90 nM)
# Outline: as §1
# [9] = system: PPARg:RXRa 30nM:10nM, anti-RXR (NR concentration 30 nM, RXRa partner concentration 10 nM)
# Outline: as §1
# [10] = system: PPARg:RXRa 90nM:30nM, anti-RXR (NR concentration 90 nM, RXRa partner concentration 30 nM)
# Outline: as §1
# [11] = system: PPARg:RXRa DBDmut IVT, anti-RXR (DBD mutation: RXRa K156A/R161A, NR concentration 270 nM, RXRa partner concentration 90 nM)
# Outline: as §1
# [12] = system: PPARg:RXRa IVT, anti-PPARg (NR concentration 270 nM, RXRa partner concentration 90 nM)
# Outline: as §1
# [13] = system: PPARg DBDmut:RXRa IVT, anti-PPARg (DBD mutation: PPARg1 K132A/R137A, NR concentration 270 nM, RXRa partner concentration 90 nM)
# Outline: as §1
# [14] = system: PPARg DBDmut IVT, anti-PPARg (DBD mutation: PPARg1 K132A/R137A, NR concentration 270 nM)
# Outline: as §1
# [15] = system: PPARg homodimer (NR concentration 180 nM)
# Outline: as §1
# [16] = system: PXR:RXRa (NR concentration 270 nM, RXRa partner concentration 90 nM)
# Outline: as §1
# [17] = system: PXR homodimer (NR concentration 270 nM)
# Outline: as §1
# [18] = system: RARa:RXR (NR concentration 270 nM, RXRa partner concentration 90 nM)
# Outline: as §1
# [19] = system: RARa homodimer (NR concentration 270 nM)
# Outline: as §1
# [20] = system: RARb:RXRa (NR concentration 270 nM, RXRa partner concentration 90 nM)
# Outline: as §1
Sequence,PBM binding z-score [1],PBM binding z-score [2],PBM binding z-score [3],PBM binding z-score [4],PBM binding z-score [5],PBM binding z-score [6],PBM binding z-score [7],PBM binding z-score [8],PBM binding z-score [9],PBM binding z-score [10],PBM binding z-score [11],PBM binding z-score [12],PBM binding z-score [13],PBM binding z-score [14],PBM binding z-score [15],PBM binding z-score [16],PBM binding z-score [17],PBM binding z-score [18],PBM binding z-score [19],PBM binding z-score [20]
TCTCGCAGGACACGAAGGTCAGAGCTTTCCAGAG,1.36,1.16,0.275,1.43,-0.948,1.92,0.556,1.75,1.75,1.74,1.49,0.67,-1.01,-1.42,0.787,1.44,-0.0691,1.81,-0.422,2.74
TATACAGGGGCAAAGGCCAGAGTACGAATGTCGA,0.799,1.07,0.0951,1.34,1.92,2.84,4.54,5.09,3.45,4.92,0.641,2.72,1.72,2.01,1.16,0.577,0.087,0.592,0.364,2.1
ACAGACAGGTGATGAAGGTAACGCAGGCTATCAT,-0.062,-0.206,-0.481,-0.283,-0.516,-0.00302,0.871,0.114,-0.0221,0.00481,-0.0406,0.365,-0.0492,0.0429,-0.243,-0.376,0.103,-0.27,-0.271,0.179
ATCTCTAGGTAAGACTCAGTTAAGTGAAGAACGC,0.573,0.359,0.508,0.191,0.75,0.00438,0.0664,-0.0342,0.242,-0.00989,1.7,1.21,0.936,1.52,0.709,0.115,0.648,0.211,1.29,0.0635
CGAACTTGGTCAGAACAGGACAGTGAAGGATGAT,-0.314,-0.426,-0.321,-0.516,-0.663,-0.129,0.567,-0.142,-0.0842,-0.55,-0.158,0.0276,0.221,-0.53,-0.163,-0.41,0.0699,0.0937,-0.39,0.542
AGAACGAGGTTATACGTAGATCAGGGAAGAAAGT,1.59,1.47,0.0402,1.32,-0.361,2.78,1.58,1.39,0.732,1,2.22,1.34,0.863,0.661,0.41,0.761,0.521,1.27,0.483,1.27
CGTCCAAGGTCAAAGGTCAGTGATGAGATGACGG,8.34,6.88,3.97,6.55,2.01,7.15,10.7,8.75,8.43,9.31,4.14,5.89,0.972,0.974,3.97,6.83,1.94,8.65,1.61,6
CTCGAAAGGTCGTGCTCAGGTGATTATACCAAAC,4.98,4.19,0.561,3.64,0.429,4.83,2.63,3.52,0.939,2.35,0.733,1.72,1.57,0.403,2.1,3.55,0.276,4.32,0.268,3.86
ATATGTAGGTTATCGAGTCATTCAGTTTGCGCAT,0.672,1.1,0.419,1.04,0.701,3.37,4.61,4.14,2,3.27,6.65,6.84,3.25,2.73,1.91,0.622,0.241,0.687,1,0.872
TCTATTAGTTGATGAGGGCAACCGAAACAGCGGA,0.667,0.683,0.18,0.607,0.412,1.07,0.347,2,3.62,2.83,2.06,0.967,0.312,0.843,1,0.877,0.351,0.981,0.755,1.41
ATCTCTCGGTAAAGATAGTTCAGTGAATGCAAAT,0.327,1.31,0.62,0.406,0.893,0.353,0.0238,0.0221,0.409,0.333,-0.304,0.216,0.814,0.624,1.08,0.754,0.572,0.965,1.32,0.868
TCTATTTGTTGATTAGGGCAACCGAAACAGCGGA,0.7,0.785,0.435,0.575,1.08,0.93,0.259,2.04,3.98,2.81,1.93,1.79,1.53,1.99,1.59,0.675,0.358,0.837,1.13,1.09
CCTCGGAGGACAGAAGGTCAGAGTTGTCCGCTTT,1.19,1.59,0.486,1.21,-0.813,1.88,0.0255,0.907,-0.816,0.173,0.283,0.171,-1.27,-1.42,0.997,1.77,-0.24,2,0.0194,3.16
CCTACCGGGCCAAAAAGGTCATTGATGCCGATAA,3.51,4.28,3.75,4.21,0.286,4.55,1.69,3,0.292,1.97,-0.0213,1.89,-0.195,-1.09,3.48,5,5.72,5.47,1.6,3.96
GCTAGCAAGCCATTTGGGTCACTCAATGACGGGC,-0.28,-0.493,-0.817,-0.134,-0.898,1.15,0.614,0.042,-0.634,-0.546,0.501,1.28,-0.713,-0.878,-0.494,0.0188,-0.796,0.479,-0.835,0.979
CCTATTAGTTGACCAAAAGGGCAACCGAAGCTCG,0.908,0.905,0.816,1.02,0.763,1.5,0.545,1.52,0.286,1.18,0.681,1.22,-0.0971,1.05,2.38,1.09,0.687,1.37,1.39,2.51
CCTTACGGGTCAATGACAGGTTATAGCATTTGGA,6.33,4.45,1.11,3.68,0.333,5.07,3.44,3.62,1.13,2.5,2.52,2.91,0.126,0.222,4.22,3.44,0.512,4.2,0.757,3.97
CTCGAAAGGTGGGTTGAGGTGAGTATACGGATAA,0.825,0.397,0.00532,1.1,0.353,1.22,0.158,0.31,-0.0559,-0.00652,0.207,0.842,0.168,0.0199,0.652,1.01,0.754,1.22,0.749,0.866
CCAGACAGGTGAGAAGGTTACTCAGCCTCGATTA,0.207,0.568,-0.0205,0.724,-0.277,1.54,0.536,0.872,0.0606,0.56,0.947,1.04,-0.652,-0.801,1.03,0.441,0.133,1.23,0.46,1.36
TGTCAAAGTTCAAAGGTAACGAAAGTATCCACAC,7.51,6.49,4.27,5.02,1.67,6.08,9.12,7.76,6.04,7.45,0.62,4.53,1.27,1.66,3.32,5.76,3.79,6.83,1.29,5.22
ACTATTATTTGACTTAGGGCAACCGATACGACGC,0.71,0.925,1.54,0.685,1.46,0.557,1.15,0.779,0.924,0.948,0.814,0.633,1.79,2.46,2.16,0.502,1.69,0.728,3.4,1.21
CTCGAAAGGTCGGTTGAGGTGAGTCTACGGATAA,2.75,1.97,-0.215,1.29,-0.179,2.62,0.161,1.13,0.171,0.803,0.22,0.948,-0.0486,-0.386,1.13,3.39,-0.0836,2.2,-0.523,2.97
TATTGTAGATCAAGCAGGTTAAGAAAGCCTGAGT,-0.385,0.0261,-0.0497,-0.0709,0.0382,0.359,-0.08,0.334,0.0668,0.218,0.302,1.02,0.542,0.816,0.0743,0.218,-0.248,0.378,0.348,-0.0192
CGTCCAAGGTCATAGGTGGTCAGTGAAGACAGAT,7.11,5.63,1.51,4,0.409,5.57,5.44,5.25,2.42,4.36,2.96,3.73,0.259,-0.648,2.54,4.5,1.58,5,1.26,4.89
AGTCAAAGTTCAGGGCGAGGTAACGTAAAGCACG,4.49,4.03,1.39,2.27,0.321,3.75,5.2,5.24,1.76,4.08,0.0616,2.24,-0.0376,0.418,2.91,3.19,1.1,2.93,1.23,4.49
AATACAGGGTCACTAGACCAGAGTAGGTACGAAT,5.74,4.72,0.962,3.65,0.659,5.33,6.24,5.76,2.72,4.31,2.98,4.48,1.64,0.757,1.41,3.05,0.6,4.02,0.657,4.12
CCTCGGAGGACAGAAGGTCATAGCTGTCCGCTTT,2.89,3.44,1.4,2.23,-0.526,3.17,0.58,1.68,-0.379,0.915,0.177,0.772,-1.55,-1.54,2.13,3.22,0.225,3.55,0.138,3.5
CAAAGTAGGTCAAAGGTCAAAGTCGAGCCAACCA,8.51,7.21,5.79,7.26,3.36,7.84,14.1,11.4,14.4,13.2,8.81,9.31,4.15,2.43,4.72,7.22,2.39,8.98,3.23,5.92
CAAACTAGGTCAAGGTCAACGTCGGTTTGTGCCA,6.57,5.33,3.32,4.35,0.922,6.21,9.59,8.11,6.56,8.58,8.4,8.81,6.29,2.23,4.73,5.27,1.97,5.42,2.12,5.36
